From PubChem BioAssay AID1159580 (chemical genetic matrix, 2015)
Values joined by “and” are separate entries in the source; they are usually repeats but may differ in a detail not shown here. Identical values can stand only once. About 2,000 (36%) of roughly 5,500 compounds were called active. About 18% were inconclusive and are not listed. No stated cut-off is given here; in the data, active means normalized growth mostly below about 0.91 (no sharp cut-off); inconclusive means no clear call, values can overlap the other calls; inactive means mostly above about 0.92. Some of the results follow.

Test: chemical genetic growth profiling, strain panel (AID 1159580);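 further: tested at 20 µM; growth read once vehicle control cultures reached saturation at 30 °C; 1 = growth at the plate median or of vehicle wells; lower values mean less growth of the strain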
Details: S. cerevisiae deletion strains, growth OD

Measured: normalized growth

CC1(C)CC[C@]2(C)CC[C@]3(C)C(=CCC4[C@@]5(C)CC[C@H](O)C(C)(C)C5CC[C@]43C)C2C1 (stereo partly specified)
inactive: locus YAL021C, strain ccr4, hits give low values 0.992 | locus YAL026C, strain drs2, hits give low values 1 | locus YAL030W, strain snc1, hits give low values 0.988 | locus YBL061C, strain skt5, hits give low values 0.986 | locus YBR009C, strain hhf1, hits give low values 1.02 | locus YBR021W, strain FUR4, hits give low values 1.07 | locus YBR023C, strain chs3, hits give low values 0.975 | locus YBR171W, strain sec66, hits give low values 0.993 | locus YBR229C, strain ROT2, hits give low values 1.01 | locus YBR231C, strain swc5, hits give low values 1 | locus YBR279W, strain paf1, hits give low values 0.991 | locus YCL011C, strain gbp2, hits give low values 0.985 | locus YCL016C, strain dcc1, hits give low values 0.99 | locus YCL029C, strain bik1, hits give low values 0.999 | locus YCL061C, strain MRC1, hits give low values 1 | locus YCL069W, strain vba3, hits give low values 0.995 | locus YCR088W, strain abp1, hits give low values 0.999 | locus YDL005C, strain med2, hits give low values 1.01 | locus YDL035C, strain GPR1, hits give low values 1.02 | locus YDL040C, strain nat1, hits give low values 1 | locus YDL074C, strain BRE1, hits give low values 1.02 | locus YDL101C, strain DUN1, hits give low values 0.997 | locus YDL185W, strain tfp1, hits give low values 0.954 | locus YDL192W, strain arf1, hits give low values 0.99 | locus YDR001C, strain nth1, hits give low values 0.994 | locus YDR069C, strain doa4, hits give low values 0.978 | locus YDR101C, strain arx1, hits give low values 1 | locus YDR137W, strain rgp1, hits give low values 1.01 | locus YDR150W, strain NUM1, hits give low values 1 | locus YDR159W, strain sac3, hits give low values 1.02 | locus YDR162C, strain NBP2, hits give low values 1.04 | locus YDR195W, strain ref2 0.965 | locus YDR297W, strain sur2, hits give low values 0.972 | locus YDR318W, strain mcm21, hits give low values 0.985 | locus YDR334W, strain swr1, hits give low values 0.996 | locus YDR335W, strain msn5, hits give low values 1 | locus YDR388W, hits give low values 0.988 | locus YDR392W, strain spt3, hits give low values 1.01 | locus YDR502C, strain sam2, hits give low values 0.986 | locus YEL003W, strain gim4, hits give low values 0.993 | locus YEL037C, strain rad23, hits give low values 0.998 | locus YEL061C, strain CIN8 (second series), hits give low values 0.987 | locus YER015W, strain faa2, hits give low values 0.988 | locus YER016W, strain bim1, hits give low values 0.995 | locus YER110C, hits give low values 0.987 | locus YER111C, strain swi4, hits give low values 0.994 | locus YER155C, strain BEM2 (second series), hits give low values 0.982 | locus YER155C, strain BEM2, hits give low values 1 | locus YER167W, strain BCK2, hits give low values 0.992 | locus YFR010W, strain ubp6, hits give low values 1.01 | locus YGL078C, strain dbp3, hits give low values 0.955 | locus YGL086W, strain mad1, hits give low values 0.987 | locus YGL167C, strain pmr1, hits give low values 0.994 | locus YGL173C, strain kem1, hits give low values 0.998 | locus YGL227W, strain vid30, hits give low values 0.986 | locus YGL240W, strain doc1, hits give low values 0.983 | locus YGL248W, strain PDE1, hits give low values 1.01 | locus YGL253W, strain hxk2, hits give low values 0.993 | locus YGR078C, strain PAC10, hits give low values 1 | locus YGR135W, strain pre9, hits give low values 0.963 | locus YGR229C, strain SMI1, hits give low values 0.989 | locus YGR252W, strain gcn5, hits give low values 1.04 | locus YHR013C, strain ard1, hits give low values 0.986 | locus YHR027C, strain rpn1, hits give low values 0.977 | locus YHR030C, strain SLT2, hits give low values 1.07 | locus YHR079C, strain IRE1 (second series), hits give low values 0.989 | locus YHR079C, strain IRE1, hits give low values 1.03 | locus YHR094C, strain hxt1, hits give low values 0.997 | locus YHR129C, strain ARP1, hits give low values 1.01 | locus YHR142W, strain chs7, hits give low values 1.04 | locus YHR200W, strain rpn10, hits give low values 0.996 | locus YIL066C, strain RNR3, hits give low values 1.02 | locus YIL073C, strain SPO22, hits give low values 0.964 | locus YIL125W, strain kgd1, hits give low values 0.947 | locus YIR030C, strain dcg1, hits give low values 0.985 | locus YJL092W, strain hpr5, hits give low values 1.01 | locus YJL095W, strain BCK1 (second series), hits give low values 0.991 | locus YJL095W, strain BCK1, hits give low values 0.995 and 1.03 | locus YJL115W, strain asf1, hits give low values 0.985 | locus YJL129C, strain trk1, hits give low values 1.02 | locus YJL134W, strain LCB3, hits give low values 0.998 | locus YJL154C, strain vps35, hits give low values 0.99 | locus YJL164C, strain tpk1, hits give low values 0.999 | locus YJL166W, strain qcr8, hits give low values 0.997 | locus YJL168C, strain set2, hits give low values 0.989 | locus YJL187C, strain SWE1 (second series), hits give low values 0.997
